Here are results for 10 compounds from PubChem BioAssay.

For experiment [1], the system named is Wnt5a (protein binding on small-molecule microarray). Description: Wnt5a binders on small-molecule microarray, primary screen, biophysical, 635/667 nm fluorescence (AID 1142).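 Also: fluorescence read at 667 nm with signal to noise per printed feature.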 The conditions noted are these: 635 nm fluorescence, higher = more signal.
A short description of experiment [2]: cell viability in Huh7 cells, primary screen, cytotoxicity control for HCV replication inhibitor project, CellTiter-Glo luminescence, basal, 48 h (AID 1143).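 Also: Huh7 hepatoma cells carrying a hepatitis C replication reporter with no stimulus; test concentration not given here.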 The conditions noted are these: Huh7 HCV replicon, higher = more signal, called active from +8 up or from −8 down.
The nature of experiment [3]: P. aeruginosa biofilm formation inhibitors, primary screen, PAO1 strain, BacTiter-Glo luminescence, LB-PBS (AID 1144). The conditions noted are these: 12 h, higher = more signal.
A short description of experiment [4]: CREB reporter modulators without forskolin, primary screen, cell-based, PC12, CRE-LacZ reporter, unstimulated (AID 1145). The conditions noted are these: no forskolin, luminescence, 4.5 h, higher = more signal, called active from +8 up or from −8 down.
The nature of experiment [5]: CREB reporter modulators under forskolin, primary screen, cell-based, PC12, CRE-LacZ reporter, forskolin-stimulated (AID 1146).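 Also: PC12 cells with 6xCRE LacZ reporter stimulated by forskolin 10 µM; beta-galactosidase reporter signal reflecting CREB driven transcription.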 To be noted: luminescence, 4.5 h, higher = more signal, called active from +8 up or from −8 down.
In experiment [6] the target is Streptavidin (Streptomyces avidinii) (UniProt P22629). Briefly: streptavidin binders on small-molecule microarray, primary screen, artefact control for SMM compound annotation, biophysical, 635/667 nm fluorescence (AID 1147).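 Also: signal reflects streptavidin binding to arrayed compounds as a control protein.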 To be noted: streptavidin binding, higher = more signal.
Chain of Streptavidin (Streptomyces avidinii) (P22629 whole entry, looked up): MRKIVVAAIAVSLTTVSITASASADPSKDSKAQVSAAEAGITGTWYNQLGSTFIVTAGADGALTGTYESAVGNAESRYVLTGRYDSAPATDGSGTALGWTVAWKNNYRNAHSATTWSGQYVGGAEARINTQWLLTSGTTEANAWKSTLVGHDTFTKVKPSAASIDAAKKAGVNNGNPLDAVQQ
A short description of experiment [7]: small-molecule binders of probe aInhba, primary screen, biochemical, small-molecule microarray, 635/667 nm fluorescence (AID 1148).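 Also: score merges 667nm spot fluorescence with signal-to-noise for antibody binding to printed compounds.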 The conditions noted are these: higher = more signal.
The target of experiment [8] is Torsin-1A (Homo sapiens) (UniProt O14656). Briefly: torsin A binders from cell lysate, primary screen, small-molecule microarray, wild-type, 635/667 nm (AID 1149). The conditions noted are these: COS7 hTOR1A-WT lysate, 635 nm fluorescence, higher = more signal.
Chain of Torsin-1A (Homo sapiens) (O14656 whole entry, looked up): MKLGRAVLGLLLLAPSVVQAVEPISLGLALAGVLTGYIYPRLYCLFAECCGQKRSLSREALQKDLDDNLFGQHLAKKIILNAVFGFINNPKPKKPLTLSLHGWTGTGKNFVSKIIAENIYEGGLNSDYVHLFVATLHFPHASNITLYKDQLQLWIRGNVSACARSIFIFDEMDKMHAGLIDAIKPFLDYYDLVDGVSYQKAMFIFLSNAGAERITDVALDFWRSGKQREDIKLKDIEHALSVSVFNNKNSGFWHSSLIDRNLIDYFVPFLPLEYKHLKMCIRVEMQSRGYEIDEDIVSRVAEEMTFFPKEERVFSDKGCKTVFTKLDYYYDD
For experiment [9] the target is unchanged. Description: small-molecule binders of mutant TOR1A in lysate, primary screen, cell lysate, small-molecule microarray, COS7 lysate, 635/667 nm fluorescence (AID 1150).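 Also: score pools 667 nm emission and signal to noise measuring lysate protein binding.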 The conditions noted are these: COS7 hTOR1A mutant lysate, 635 nm fluorescence, higher = more signal.
Experiment [10] relates to Sonic hedgehog protein (Shh). Briefly: small-molecule binders of Shh protein, primary screen, biochemical, small-molecule microarray, 635/667 nm fluorescence (AID 1151).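 Also: Shh protein binding to compounds spotted on small-molecule microarray slides; score combines spot fluorescence intensity with signal-to-noise across triplicate slides.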 To be noted: small-molecule microarray binding, 635 nm fluorescence; higher = more signal.

Each structure is given as a SMILES string. Active and inactive are the calls of the source. Unless noted, no rule for the calls is given here.

`O=C(OCCF)C1=CCC(c2cccc(Cl)c2)O1` (stereo not given): the composite z-score is 0.236 in [1]; 0.112 in experiment [6]; -0.0468 in experiment [7]; 1.09 with Torsin-1A (Homo sapiens) [8]; 2.19 in the experiment with Torsin-1A (Homo sapiens) [9]; 0.299 in experiment [10]. For the same compound, the z-score in experiment [2] was -2.33 (inactive); in [3], -0.0826 (inactive); in experiment [4], -0.0137 (inactive); in experiment [5], 0.351 (inactive).

Take `CCCCC=C[C@@H](NC(=O)c1ccc(C(=O)OC)cc1)c1ccccc1`: the composite z-score is 0.301 in experiment [1]; 0.994 in [6]; 0.143 in [7]; -0.225 with Torsin-1A (Homo sapiens) [8]; 0.241 in the experiment with Torsin-1A (Homo sapiens) [9]; 0.185 in [10]. For the same compound, the z-score is -2.79 (inactive) in experiment [2], 0.806 (inactive) in experiment [3], -0.185 (inactive) in experiment [4] and 1.11 (inactive) in [5].

On to `[N-]=[N+]=NCc1ccccc1C[C@]1(C(=O)O)N=C(c2ccc(OCCCO)cc2)O[C@H]1c1ccccc1CN=[N+]=[N-]`, for which the composite z-score is -0.0602 in experiment [1]; 1.66 in [6]; 0.0342 in [7]; 0.171 with Torsin-1A (Homo sapiens) [8]; 0.48 with Torsin-1A (Homo sapiens) [9]; -0.0214 in experiment [10]. For the same compound, the z-score is -1.42 (inactive) in [2], -0.046 (inactive) in experiment [3], 2.87 (inactive) in [4] and 2.69 (inactive) in experiment [5].

Consider `Cc1ccccc1C(O)C1C=CC2C(=O)N(C)C(=O)C2N1N1CCCCC1` (stereo not given), for which the composite z-score amounted to 0.343 in experiment [1]; 1.24 in experiment [6]; 0.462 in [7]; 0.851 with Torsin-1A (Homo sapiens) [8]; 0.696 with Torsin-1A (Homo sapiens) [9]; 0.0488 in [10]. Besides, the z-score in experiment [2] was 0.896 (inactive); in [3], 0.46 (inactive); in experiment [4] it was -0.133 (inactive); in experiment [5] it was -0.0415 (inactive).

Take `CCOC(=O)[C@H]1C/C=C/C[C@H](C(=O)OCC)C(=O)O[C@H]2[C@@H](OC)O[C@H](CO)[C@@H](OC(=O)Nc3ccc4c(c3)OCO4)[C@@H]2OC1=O`: the composite z-score is 0.285 in [1]; -0.0265 in [6]; 0.0342 in experiment [7]; 0.687 in the experiment with Torsin-1A (Homo sapiens) [8]; 0.126 with Torsin-1A (Homo sapiens) [9]; 0.903 in experiment [10]. Also, the z-score in [2] was -6.55 (inactive); in experiment [3], -0.353 (inactive); in experiment [4] it was 0.484 (inactive); in [5], -1.61 (inactive).

Regarding `CC(C)c1ccc(NN2C(C(O)c3c(F)cccc3Cl)C=CC3C(=O)N(c4ccccc4)C(=O)C32)cc1` (stereo not given), the composite z-score was 0.658 in [1]; 1.47 in [6]; 0.765 in experiment [7]; 0.213 in the experiment with Torsin-1A (Homo sapiens) [8]; -0.164 with Torsin-1A (Homo sapiens) [9]; -0.182 in [10]. In addition, the z-score is -0.78 (inactive) in [2], -0.53 (inactive) in experiment [3], -0.519 (inactive) in experiment [4] and 0.746 (inactive) in experiment [5].

As for `CC1CC/C=C\[C@H]2OC34C=CCN(Cc5ccccc5)C(=O)[C@H]3N(CCCCCO)C(=O)[C@@H]4C2C(=O)O1` (stereo not given in full), the composite z-score is 0.008 in experiment [1]; -0.966 in experiment [6]; -0.242 in experiment [7]; -1.17 with Torsin-1A (Homo sapiens) [8]; -1.4 with Torsin-1A (Homo sapiens) [9]; -0.829 in experiment [10]. Moreover, the z-score in experiment [2] is 0.398 (inactive); in experiment [3], 1.96 (inactive); in experiment [4] it was 1 (inactive); in [5] it was 0.424 (inactive).

With `[N-]=[N+]=NCc1ccccc1C[C@]1(C(=O)NCC(O)CO)N=C(c2ccc(OCCCO)cc2)O[C@H]1c1ccccc1N=[N+]=[N-]` (stereo not given in full), the composite z-score was 0.376 in experiment [1]; 0.22 in [6]; 0.403 in experiment [7]; 0.26 with Torsin-1A (Homo sapiens) [8]; 0.67 in the experiment with Torsin-1A (Homo sapiens) [9]; -1.48 in experiment [10]. For the same compound, the z-score in experiment [2] was -2.54 (inactive); in experiment [3] it was -0.000841 (inactive); in experiment [4] it was 0.241 (inactive); in experiment [5], -1.78 (inactive).

For the compound `COc1ccc([Si](C)(C)[C@H]2[C@H](CCn3cc(CCO)nn3)O[C@@]3(C(=O)N(Cc4ccc(N5CCOC5=O)cc4)c4ccccc43)[C@@H]2C)cc1`, the composite z-score in [1] is -0.0483; in [6], -0.0903; in [7] it was -0.0044; in the experiment with Torsin-1A (Homo sapiens) [8], 0.676; with Torsin-1A (Homo sapiens) [9], 0.806; in [10] it was 1.59. In addition, the z-score is -4.12 (inactive) in [2], 9e-05 (inactive) in [3], 0.469 (inactive) in [4] and -2.21 (inactive) in [5].

`O=C1OCC=C[C@H]2OC34C=CCN(c5ccc6ccccc6c5)C(=O)[C@H]3N(CCCO)C(=O)[C@@H]4[C@@H]12` (stereo not given in full): the composite z-score was -0.701 in experiment [1]; -0.835 in [6]; -0.0675 in [7]; -1.69 with Torsin-1A (Homo sapiens) [8]; -1.38 with Torsin-1A (Homo sapiens) [9]; -0.372 in [10]. Besides, the z-score in experiment [2] is -2.14 (inactive); in experiment [3] it was 0.179 (inactive); in experiment [4] it was 0.337 (inactive); in [5], 0.27 (inactive).
